# Measurements taken from PubChem BioAssay (NCI).
# Several values for one entry are separate records, joined by “and”; a condition that tells them apart may be missing. Equal values may be shown once. The panel holds about 79,000 compounds, 15% with a hit somewhere; the sample as a whole holds those more often. Values without a mark were called inactive. Activity calls are given as the source filed them. Cut-off read from the data, not from the text of the source: active = growth inhibition above about 70%; inactive = the rest.
# Experiment: NCI Yeast Anticancer Drug Screen. Data for the rad50EPP+ strain (AID 151);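 note: 0% = growth of vehicle-treated control cultures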
# Settings: S. cerevisiae rad50 mutant strain, active compounds read high
# Method: Growth inhibition of yeast strains with defined genetic alterations is measured as a screen for potential anti-cancer activity. Selected strains with alterations in DNA damage repair or cell cycle control were exposed to compounds and growth inhibition was measured relative to vehicle treated controls. The strain used in this assay is rad50EPP+
Compound,growth inhibition (at 1.2 µM),growth inhibition (at 3.7 µM),growth inhibition (at 11.0 µM),growth inhibition (at 33.0 µM),growth inhibition (at 100.0 µM)
C(=Nc1ccc(-c2cc(-c3ccccc3)nc3ccc4ccccc4c23)cc1)c1ccccc1,16%,7%,15%,10%,6%
c1ccc2c(c1)sc1c3cnccc3ccc21,36%,46%,55%,73% (active),65%
COC(=O)/C=C(/CC(=O)OC)C(=O)OC,2%,-2%,-1%,-1%,-3%
CN(C)CCOC1(Cc2ccc(Cl)cc2Cl)CCC(C(C)(C)C)CC1 (stereo not given),-9% and -10%,-50% and -53%,91% (active) and 94% (active),98% (active) and 92% (active),99% (active)
CCOC1Oc2ccccc2-c2nc(N)ncc21 (stereo not given),0%,-1%,-5%,-3%,-12%
COC(=O)Nc1cn2ccc(C(Cl)=C(Cl)Cl)cc2n1,-27%,-19%,-32%,-27%,-28%
Cc1c(-c2ccccn2)ccc2ccccc12,-3%,0%,10%,43%,71% (active)
CC(/C=C/c1ccccc1)=N\NC(N)=S,-5%,6%,0%,-3%,48%
